Source: PubChem (National Center for Advancing Translational Sciences (NCATS))
PLK1 PBD inh = qHTS for Inhibitors of PLK1-PDB (polo-like kinase 1 - polo-box domain): Primary Screen; AID 720504, 2013; Plk1 PBD binding of FITC phosphopeptide, fluorescence polarization; Serine/threonine-protein kinase PLK1 (Homo sapiens), P53350; 360,000 compounds, 2.8% hits; Potency, µM, actives largely listed as inhibitors; further: series mostly up to about 57 µM; nearly all actives have a fitted effect of over 65% in size
Target sequence (P53350 whole entry, looked up, the tested form may be a part): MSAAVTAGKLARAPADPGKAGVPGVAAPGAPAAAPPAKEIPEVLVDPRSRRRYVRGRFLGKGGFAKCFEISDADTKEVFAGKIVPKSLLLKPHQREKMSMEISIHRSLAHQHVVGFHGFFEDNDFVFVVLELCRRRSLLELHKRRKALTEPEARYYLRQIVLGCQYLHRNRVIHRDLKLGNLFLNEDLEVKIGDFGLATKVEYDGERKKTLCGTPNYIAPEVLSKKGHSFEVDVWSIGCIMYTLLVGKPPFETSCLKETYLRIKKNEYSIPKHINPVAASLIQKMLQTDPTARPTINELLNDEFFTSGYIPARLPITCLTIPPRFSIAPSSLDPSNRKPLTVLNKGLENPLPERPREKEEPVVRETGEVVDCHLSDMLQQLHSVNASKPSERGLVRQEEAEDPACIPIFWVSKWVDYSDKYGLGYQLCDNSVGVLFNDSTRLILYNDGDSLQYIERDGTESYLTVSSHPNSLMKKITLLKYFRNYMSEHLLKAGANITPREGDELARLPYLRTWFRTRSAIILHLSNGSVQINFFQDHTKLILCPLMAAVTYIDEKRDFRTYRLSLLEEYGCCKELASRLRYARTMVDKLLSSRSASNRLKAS
Sfp PPTase inh = qHTS Assay for Inhibitors of Bacillus subtilis Sfp phosphopantetheinyl transferase (PPTase) | Biochemical Sfp PPTase activity, qHTS | Potency, µM, actives largely listed as inhibitors | 310,000 compounds, 3.5% hits | AID 1490, 2009;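 further: the enzyme is Sfp with the accession as filed and its product quenches rhodamine fluorescence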
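Fluorescence-quenching assay: 15 nM Sfp-PPTase preincubated 15 min at room temperature with compound, then 5 uM rhodamine-CoA and 12.5 uM BHQ-2-labelled YbbR peptide added. Fluorescence (ex 525/em 598 nm) read at start and after 30 min; difference gives rate.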
G9a inh = qHTS Assay for Inhibitors of Histone Lysine Methyltransferase G9a; G9a H3K9 monomethylation, AlphaScreen, 2 h; 350,000 compounds, 8.8% hits; Histone-lysine N-methyltransferase EHMT2 (Homo sapiens), Q96KQ7; Potency, µM (doses to about 102 µM), most hits filed as inhibitors; further: nearly all actives have a fitted effect of over 75% in size
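Methyltransferase reactions run at room temperature for 2 h (20 nM enzyme, 500 nM biotin-H3K9 peptide, 20 uM SAM) after a 15 min compound preincubation; product detected by AlphaScreen beads and anti-H3K9me1 antibody.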
BAZ2B inh = qHTS Assay for Inhibitors of BAZ2B. 360,000 compounds, 4.4% hits. Potency, µM (top dose mostly 114 µM), usual class: inhibitors. AlphaScreen BAZ2B-H3K14Ac peptide displacement. Bromodomain adjacent to zinc finger domain protein 2B (Homo sapiens), Q9UIF8; further: nearly all actives have a fitted effect of over 60% in size
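Compounds, titrated to a top concentration of 110 uM, were incubated 30 min at room temperature with preformed BAZ2B/acetyl-K14 H3 peptide complex (50 nM each). Proximity signal was measured by AlphaScreen after 20 min with beads.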
HP1b binding inh = HTS for Inhibitors of HP1-beta Chromodomain Interactions with Methylated Histone Tails; AlphaScreen HP1-beta / biotin-H3K9me3 peptide binding; 390,000 compounds, 0.56% hits; Potency, µM (doses to about 114 µM), usual class: inhibitors; Chromobox protein homolog 1 (Homo sapiens), P83916; further: nearly all actives have a fitted effect of over 70% in size
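Compound inhibition of the preformed complex between 50 nM HP1-beta and 50 nM biotinylated H3K9me3 peptide was read by AlphaScreen. Buffer was PBS pH 7.4 with 0.01% Tween-20. Incubations ran 30 min at room temperature, with 10 ug/mL donor/acceptor beads.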
JMJD2A Tudor = qHTS Assay for Inhibitors of JMJD2A-Tudor Domain; Lysine-specific demethylase 4A (Homo sapiens), O75164; AID 504339, 2011; 390,000 compounds, 4.4% hits; AlphaScreen JMJD2A-Tudor / H3K4me3 peptide binding; Potency, µM (doses to about 114 µM), usual class: inhibitors; further: nearly all actives have a fitted effect of over 50% in size
Hits are given with their value; n = inactive; u = inconclusive; x = no result shown; ! = not active in a repeat; [ ] = remark or other dose. Hits are enriched below; roughly 12% of the tested compounds scored in any of these assays. The call rests on the fitted dose curve; in most records, active means well fitted curve in the direction sought with a large enough effect; inconclusive means small, poorly fitted or top-dose-only effect, or another doubt; inactive means no such curve, though single readings can be large; an effect the other way counts as inactive or inconclusive.

SMILES	PLK1 PBD inh	Sfp PPTase inh	G9a inh	BAZ2B inh	HP1b binding inh	JMJD2A Tudor
Cn1c(-c2ccccc2Br)n[nH]c1=S	n	x	x	x	n	4.5µM
c1ccc(-c2ccccc2OCCOCCN2CCc3ccccc3C2)cc1	n	n	n	n	n	n
COc1ccccc1CC(=O)Nc1ccc(S(=O)(=O)N2CCCCC2)cc1	n	n	u	n	n	n
O=C(CC1N=C2c3ccccc3N=C(SCC(=O)Nc3ccccc3F)N2C1=O)NCc1cccs1 (stereo not given)	x	x	14µM	u	n	n
Cc1ccc(CNC(=O)C(=O)NCC2CCCO2)cc1 (stereo not given)	n	n	n	n	n	n
CCOC(=O)C1CCCN(C(=O)CCNS(=O)(=O)c2ccc3c(c2)CCC(=O)N3)C1 (stereo not given)	16.8µM	n	n	n	u	u
COc1ccc(-c2[nH]c(-c3ccccc3)nc2SCC(=O)Nc2ccc3c(c2)OCCO3)cc1	x	x	u	u	n	u
COc1ccc(C(=O)NNC(=O)COc2ccc(Cl)cc2)c(OC)c1	n	n	x	n	n	n
COc1ccc(S(=O)(=O)N2CCC(n3c(C(F)(F)F)nc4cccnc43)CC2)cc1OC	x	x	n	n	n	n
CCN(CC(=O)Nc1cc(Cl)ccc1C)C(=O)CCS(=O)(=O)c1ccc(Cl)cc1	u	n	u	n	n	n
C=CCN1C(=O)[C@@H]2Cc3c([nH]c4ccccc34)C(c3cc(OC)c(OC)c(OC)c3)N2C1=S (stereo not given in full)	n	n	u	n	n	n
CC#C[C@]1(O)CC[C@H]2[C@@H]3CCC4=CC(=O)CCC4=C3[C@@H](c3ccc(N(C)C)cc3)C[C@@]21C	n	n	9.5µM!	13µM	u	16µM
CCOc1ccccc1C(O)C1=CC(=O)c2ccccc2C1=O (stereo not given)	u	x	x	x	n	25µM
CN(C)c1ccc(S(=O)(=O)NCC(=O)NCCOc2ccccc2F)cc1[N+](=O)[O-]	u	x	50µM	n	n	n
CN(C)CCCN(C(=O)c1ccc(S(=O)(=O)N(C)Cc2ccccc2)cc1)c1nc2c(F)cccc2s1	n	n	n	u	n	u
O=C(/C=C/c1ccc(Br)cc1)NCCCn1ccnc1	n	n	x	n	n	n
COC(=O)C1=C(CN2CCCc3ccccc32)NC(=O)NC1c1ccc(F)cc1 (stereo not given)	n	n	20µM	u	n	u
COc1cc2c(cc1OC)CN(c1nc(CN3CCOCC3)nc3sc4c(c13)CCCC4)CC2	n	n	45µM	45µM	u	50µM
CCOC(=O)c1sc(N)c(C(=O)OC)c1C	n	n	n	n	n	n
O=C(Cn1sc2ccccc2c1=O)Nc1ccc(F)cc1	3µM	x	x	x	x	x
COc1cccc(CNC(=O)CNS(=O)(=O)c2ccc(Br)s2)c1	n	n	n	n	n	n
O=C(O)[C@@H]1CCCN1S(=O)(=O)c1cccc2cccnc12	n	x	n[2.33 µM]	n	n	n
CCOc1ccc(/C=C2\NC(=S)NC2=O)cc1	n	n	44.7µM	n	n	n[11.4 µM]
CCOC(=O)c1cc(=O)[nH]c2ccccc12	n	n	n	n	n	n
CNC(=O)c1c(C)[nH]c(=S)c(C#N)c1-c1ccco1	u	8.9µM	x	u	u	18µM
SMILES	PLK1 PBD inh	Sfp PPTase inh	G9a inh	BAZ2B inh	HP1b binding inh	JMJD2A Tudor
Cc1cccc2sc(NC(=O)c3ccc(OCC4CCCO4)cc3)nc12 (stereo not given)	n	n	n	n	n	n
Cc1cccc(NC(=O)Cn2c(=O)oc3cc(S(=O)(=O)NCc4ccccc4)ccc32)c1	x	x	n	n	n	n
COc1ccc(C(=O)CCN2CCN(c3ccccc3F)CC2)cc1	10.6µM	50.1µM	u	n	n	n[11.4 µM]
CC(=O)Nc1ccc(NCC(=O)c2ccccc2)cc1	u	n	u	n	n	n
CN(C)C(=O)NC1C=CS(=O)(=O)C1 (stereo not given)	n	n	n	n	n	n
CC(C)c1ccc(NNC(=O)C2CCC2)cc1	n	n	7.1µM	n	n	u
CCCCCN1C=CC=C/C1=C\C=C(C#N)C#N	u	n	u	u	n	n
O=C(CCN1C(=O)/C(=C\c2ccco2)SC1=S)Nc1ccc(C(=O)O)c(O)c1	u	45µM	u	35µM	u	56µM
CSc1nnc(NC(=O)c2ccc(S(=O)(=O)N(C)C)cc2)s1	n	n	22µM	n	n	n
O=C1O[C@H]([C@@H](O)CO)C(O)=C1O	n	n	13µM!	n	n	n
CCc1sc(C(=O)N2CCc3cc(OC)c(OC)cc3C2CC(=O)O)cc1C (stereo not given)	n	x	n[12.7 µM]	n	n	n
O=C(CCN1CCC(c2ccccc2)C1)c1ccccc1 (stereo not given)	u	n	x	u	n	n
N[C@@H](Cc1ccc(O)c(I)c1)C(=O)O	x	n	n	n	x	x
Cn1cnc(C(=O)N2CCN(C(=O)OC(C)(C)C)CC2)c1C(=O)N1CCN(C(=O)OC(C)(C)C)CC1	n	x	n[2.33 µM]	n	n	n
CC(C)c1ccc(C(CC(=O)O)N2Cc3ccccc3C2=O)cc1 (stereo not given)	n	n	n	n	n	n
NC(=O)c1ccccc1NC(=O)/C=C/c1c(Cl)cccc1Cl	n	n	n	n	n	n
CC1(C)CC(=O)C2=C(C1)N=C1c3ccccc3C(=O)C1C2c1ccc(Cl)cc1 (stereo not given)	n	n	10µM	12.6µM	u	u
Cc1ccc(CS(=O)(=O)c2ncc(Cl)c(C(=O)Nc3nnc(C(C)C)s3)n2)cc1	u	u	45µM	n	n	u
COc1ccc(C(CCN2CCCC(C)C2)c2c(OC)cc(OC)c3c(-c4ccccc4)cc(=O)oc23)cc1 (stereo not given)	n	u	n[12.7 µM]	n	n	u
CC(=O)Nc1sc2c(c1CN1CCN(c3ccc(F)cc3)CC1)CCCC2	n	n	45µM	50µM	n	u
CN1C(=O)CON=C1c1cccc2ccccc12	n	x	x	x	x	x
COC(=O)c1[nH]c(C)c(/C(O)=C2\C(=O)C(=O)N(CCN3CCOCC3)C2c2cccs2)c1C (stereo not given)	n	n	44.7µM	n	n	n
Cc1nnc(SCC(=O)Nc2nccs2)[nH]c1=O	21µM	n	x	n	n	n[11.4 µM]
